According to PubChem BioAssay AID624352 (Sanford-Burnham Center for Chemical Genomics, 2012):
In all, about 360,000 compounds went through this assay and about 2,600 (0.72%) were called active.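 How the source made its calls: active means inhibition of the luminescence signal of 40% or more relative to plate controls, in a single-dose primary screen at 18.75 µM; inactive means the rest.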 Many of the other results were omitted from the sample, so actives are more common in it than they were.

test: blockers of HIF-2a driven luciferase – luminescence, 786-0 RCC cells, primary screen (AID 624352); details: 786-0 RCC cells HIF-2a reporter, overnight, at 18.8 µM, hits give high values

Compound	inhibition
CC(OC(=O)/C=C/c1ccccc1)C(=O)NC1CCCCC1C (stereo not drawn)	8.8% (inactive)
O=C(CCCN1C(=O)/C(=C/c2ccccc2)SC1=S)Nc1ccc(O)cc1	46.2% (active)
O=C(/C=C(O)/C=C/c1ccc(O)cc1)/C=C/c1ccc(O)cc1	-18.9% (inactive)
Cc1ccc(NC(=O)CCN2C(=O)c3ccccc3C2=O)cc1C	-6.43% (inactive)
COc1ccccc1CCNC(=O)C1CCN(C(=O)/C=C/c2ccccc2)CC1	-5.61% (inactive)
O=C(OC12CC3CC(CC(C3)C1)C2)c1ccc(NCc2cc(O)ccc2O)cc1	88.1% (active)
C[C@@H]1CN([C@@H](C)CO)C(=O)c2cccc(NS(=O)(=O)c3ccc(F)cc3)c2O[C@H]1CN(C)C(=O)NC1CCCCC1	-10.3% (inactive)
CCc1cc(CNC(=O)CC2C(=O)NCCN2Cc2ccccc2C(F)(F)F)on1 (stereo not drawn)	7.76% (inactive)
COc1ccccc1CN(C)c1nnnn1-c1ccccc1	15.6% (inactive)
CCN1CCN(C(=O)C2CCN(S(=O)(=O)c3cc(Cl)ccc3Cl)CC2)CC1	6.56% (inactive)
O=C(CN1C(=O)/C(=C\c2ccc(C(F)(F)F)cc2)Sc2ccccc21)NCc1ccco1	-23.3% (inactive)
CC(C)Cc1ccc(C(C)C(=N)N)cc1 (stereo not drawn)	25.6% (inactive)
CCCC(C(=O)N1CCOCC1)N1C(=O)C2C3C=CC(C3)C2C1=O (stereo not drawn)	5.26% (inactive)
Cc1cc(Cl)c(S(=O)(=O)N(C)C)cc1OCC(N)=O	7% (inactive)
FC(F)(F)c1nnc2c3ccccc3c(Cl)nn12	16.8% (inactive)
O=C(CCN1C(=O)c2ccccc2C1=O)Nc1ccncc1	13.6% (inactive)
CN(C)CCNC(=O)c1cccc(-c2cnc3c(NC=O)cc(-c4cccc(C(F)(F)F)c4)cn23)c1	79.2% (active)
c1ccc2cc(CCCc3cc4ccccc4cn3)ncc2c1	-39.5% (inactive)
CCOC(=O)C(=Cc1ccccc1)C(=O)c1ccccc1	86.9% (active)
O=C(OCN1C(=O)c2ccccc2C1=O)/C(=C\c1ccco1)NC(=O)c1ccccc1	1.64% (inactive)
CCNC(=O)C1(C)CCCN(C(=O)c2ccc3ccccc3n2)C1 (stereo not drawn)	3.52% (inactive)
COc1ccc(CNC(=O)COc2ccccc2C(=O)c2cnn(-c3ccccc3)c2)cc1OC	-184% (inactive)
CCc1cc(=O)oc2c(C)c(OCC(=O)N3CC[C@@]4(O)CCCC[C@H]4C3)ccc12	-4.19% (inactive)
O=C(CNC(=O)OCc1ccccc1)Oc1cc2oc(=O)cc(-c3ccccc3)c2cc1Cl	-13.9% (inactive)

Compound	inhibition
O=C(CCc1ccccc1)NNc1ccc(F)cc1	5.59% (inactive)
CN(C(=O)c1cccc(NC(=O)Cc2cccc(NC(=O)C3CCCN(C(=O)C4CC4)C3)c2)c1)C1CCC1 (stereo not drawn)	11.8% (inactive)
Cc1ccc(N2CC(C(=O)N3CCC4(CC3)CC(=O)c3ccccc3O4)CC2=O)cc1C (stereo not drawn)	2.59% (inactive)
Cc1ccc(NC(=O)CCCNC(=O)c2ccc(Cl)cc2)cc1S(=O)(=O)N1CCOCC1	5.62% (inactive)
O=C(NCCC1=CCCCC1)c1ccc(Cl)c([N+](=O)[O-])c1	-91% (inactive)
CCCCOC(=O)CNc1nnc(SCC(=O)OCC)[nH]c1=O	16.2% (inactive)
CC(=O)N(CN1C(=O)C2C3C=CC(C3)C2C1=O)c1cccc(Cl)c1 (stereo not drawn)	9.8% (inactive)
CCOc1ccccc1NC(=O)C1CCCN(S(=O)(=O)c2ccccc2)C1 (stereo not drawn)	6.68% (inactive)
Cc1cc(-c2n[nH]c(=S)n2/N=C/C(Br)=C/c2ccccc2)n[nH]1	87% (active)
COC(=O)c1ccc(COC(=O)c2cnccn2)cc1	9.27% (inactive)
Cc1cccc(NS(=O)(=O)c2ccc(C)c(C(=O)NCc3cccnc3)c2)c1	9.9% (inactive)
O=C1Nc2cc(C(=O)N3CCC(N4CCCCC4)CC3)ccc2S/C1=C\c1ccccc1	-25.5% (inactive)
OCCCNC(c1ccccc1)c1ccc(O)cc1 (stereo not drawn)	1.29% (inactive)
O=S1(=O)CCC(NC(=S)SCc2ccccc2Br)C1 (stereo not drawn)	37.1% (inactive)
S=C(NC1CCCCC1)NN1CCOCC1	12.3% (inactive)
CC(=O)OCc1cc(=O)n(C)c(=O)n1C	-10.8% (inactive)
O=C(CNC(=O)c1cc(S(=O)(=O)N2CCOCC2)ccc1N1CCCC1)Nc1ccc(F)c(F)c1	3.34% (inactive)
O=C(CCCN1C(=O)/C(=C\c2ccco2)SC1=S)Nc1cccc2ccccc12	56.3% (active)
CN(CCC(=O)Nc1cc(S(=O)(=O)N(C)C)ccc1Cl)CC(=O)Nc1ccc(F)cc1	11.6% (inactive)
Cc1c(CCC(=O)O)c(=O)oc2cc3occ(-c4ccccc4)c3cc12	63.2% (active)
Cc1ccc(Cc2cncc(O)c2)cc1S(=O)(=O)O	9.79% (inactive)
Cc1ccc(C2=NN(C(=O)COc3ncnc4ccccc34)C(c3ccco3)C2)cc1 (stereo not drawn)	6.33% (inactive)
Fc1ccc2nc(-c3ccccc3)nc(SCc3nnc(-c4ccccc4)o3)c2c1	23.8% (inactive)
c1c2c(cc3sc(N4CCCCC4)nc13)OCCO2	70.3% (active)

Compound	inhibition
C=CCC[C@@H](Cc1ccc(F)cc1)C(=O)O[C@H](CNC(=O)[C@H](CC=C)CC(=O)N(CCO)Cc1ccccc1)c1ccccc1	12.7% (inactive)
O=C(O)CC(SCC(=O)Nc1ccc(Br)cc1)C(=O)O (stereo not drawn)	2.54% (inactive)
Cc1ccc(CS(=O)(=O)CCC(=O)NC2CC2)cc1	11.4% (inactive)
C[C@H](O)[C@@H]1C(=O)N2CCc3ccc(N4CCOCC4)cc3[C@@H]2C[C@@H]1N(C)C(=O)C(C)(C)C	-9.89% (inactive)
COc1ccc(S(=O)(=O)N2CCN(C(=O)NC3CCCCC3)CC2)cc1	12.4% (inactive)
N#C/C(=C(\O)CCl)c1nnc2n1CCCCC2	-5.99% (inactive)
CC(C)CCOc1ccc(C(=O)C[N+]2(C)CCOCC2)cc1	12.3% (inactive)
O=C(Nc1ccc(OCC(=O)N2CCOCC2)cc1)c1cc(F)c(F)cc1Cl	-39.3% (inactive)
COc1ccc(-c2oc3ncnc(NCCCO)c3c2-c2ccc(OC)cc2)cc1	40.9% (active)
CN(C)CC(C)(C)CNC(=O)c1cc(Br)cc(Br)c1O	8.3% (inactive)
O=C1NC(=O)C(CCc2ccccc2)(c2ccccc2)N1 (stereo not drawn)	17.5% (inactive)
Cc1ccc(-c2noc(-c3ccccc3C(=O)NCC3CCCO3)n2)cc1 (stereo not drawn)	-126% (inactive)
Cc1cc(C)c(S(=O)(=O)N2CCOCC2)cc1C	16.4% (inactive)
N#CC1=C(N)OC2=C(C(=O)CCC2)C1C1CC=CCC1 (stereo not drawn)	-5.19% (inactive)
Cc1ccc(S(=O)(=O)N(C)CC(=O)N2CCc3ccccc32)cc1	-0.159% (inactive)
c1ccc(-c2ccnc3nc(-n4cccc4)nn23)cc1	-8.27% (inactive)
CC[C@]1(c2ccccc2OC)C(=O)N(C(=O)OC)N1C(=O)OC	18.5% (inactive)
Cc1cc(Cl)c(S(=O)(=O)Nc2ccc3c(c2)OCCO3)cc1OCC(N)=O	43.7% (active)
COc1ccccc1-n1nnnc1S(=O)(=O)Cc1ccc(Cl)cc1	86% (active)
Cc1cc(O)ccc1-c1cc(C(=O)NCc2cc(C(F)(F)F)cc(C(F)(F)F)c2)[nH]n1	15.8% (inactive)
C=CCOc1ccc(C(=O)Nc2ccccc2C(=O)N2CCCC2)cc1	-0.109% (inactive)
COCC(C)n1c(SCC(=O)NC2CCCCC2C)nc2ccccc2c1=O (stereo not drawn)	15% (inactive)
O=C(CCl)Nc1ccc(Sc2ccc(NC(=O)CCl)cc2)cc1	58.1% (active)
COc1cccc2c(C)c(C(=O)O)[nH]c12	47% (active)

Compound	inhibition
CCOc1ccc(S(=O)(=O)N2CCC(C(=O)NCc3ccccn3)CC2)cc1Cl	19.5% (inactive)
COc1ccc(CC(N)c2csc(NC(=O)Nc3ccc(C(C)C)cc3)n2)cc1 (stereo not drawn)	91.1% (active)
CCc1ccc(-c2cc(C)no2)cc1S(=O)(=O)NCCc1ccc(S(N)(=O)=O)cc1	9.29% (inactive)
Cc1ccc(CN(C(=O)c2sc3ccccc3c2Cl)C2CCS(=O)(=O)C2)cc1 (stereo not drawn)	32% (inactive)
O=C(NC1=CC(=O)c2ccccc2C1=O)c1ccccc1	92.9% (active)
Cn1c(=O)c2sccc2n(Cc2ccc(Br)cc2)c1=O	13.3% (inactive)
C=CCN(C(=O)Cn1ncc2c1-c1cc(C)ccc1OC2)c1ccccc1	8.04% (inactive)
COc1cc(OC)c(NS(=O)(=O)c2cn(C)cn2)cc1Cl	6.21% (inactive)
Cc1cc(C)c(SCCc2ccncc2)c(C)c1	10% (inactive)
COCCNC(=O)c1ccccc1-c1nc(-c2ccccc2Cl)no1	-82.5% (inactive)
Cc1ccc(S(=O)(=O)N(C)C)cc1NC(=O)COC(=O)C1COc2ccccc2O1 (stereo not drawn)	3.99% (inactive)
Cn1c(=O)n(C)c2cc(CNc3ccc(N4CCOCC4)c(C(=O)O)c3)ccc21	15.1% (inactive)
CC(C)(C)CC(=O)Nc1nc(C(N)Cc2ccc(C(F)(F)F)cc2)cs1 (stereo not drawn)	11.1% (inactive)
CCCc1[nH]nc2c1C(C1CC=CCC1)C(C#N)=C(N)O2 (stereo not drawn)	52.3% (active)
c1ccc(-c2cnc(CN3CCN(c4ccccc4)CC3)o2)cc1	-16.5% (inactive)
NS(=O)(=O)c1cccc(NC(=O)COC(=O)c2cc([N+](=O)[O-])ccc2N2CCCC2)c1	25.4% (inactive)
Cc1cccc(C(=O)Nc2ccc(C(=O)/C=C/c3cccs3)cc2)c1	-134% (inactive)
Cc1cccc(C)c1NC(=O)CNC(=O)c1c(C)nn(-c2ccccc2)c1C	0.612% (inactive)
COc1ccc2c(c1)c(=Cc1ccc(N(C)C)cc1)c1cc(-c3ccccc3)[n+](C)n12	88.2% (active)
CN(C)S(=O)(=O)c1ccc(Oc2ccc(S(=O)(=O)N(C)C)cc2)cc1	0.813% (inactive)
O=C(CCCN1C(=O)/C(=C/c2ccco2)SC1=S)Nc1ccccc1	45.3% (active)
